Results from PubChem BioAssay.
Activity calls are given as the source filed them.

Legend:
Albumin (Bos taurus) = Albumin (Bos taurus) (UniProt P02769); assay: bovine serum albumin binders on microarray, profiling panel, artefact control for SMM control protein annotation, biochemical, small-molecule microarray, Alexa647 label, 635/667 nm fluorescence (AID 1118); conditions: BSA-A647 binding, fluorescence 635 nm, higher = more signal;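 further: score merges 667 nm emission intensity and signal-to-noise per printed compound spot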
Albumin (Bos taurus), sequence (P02769 whole entry, looked up): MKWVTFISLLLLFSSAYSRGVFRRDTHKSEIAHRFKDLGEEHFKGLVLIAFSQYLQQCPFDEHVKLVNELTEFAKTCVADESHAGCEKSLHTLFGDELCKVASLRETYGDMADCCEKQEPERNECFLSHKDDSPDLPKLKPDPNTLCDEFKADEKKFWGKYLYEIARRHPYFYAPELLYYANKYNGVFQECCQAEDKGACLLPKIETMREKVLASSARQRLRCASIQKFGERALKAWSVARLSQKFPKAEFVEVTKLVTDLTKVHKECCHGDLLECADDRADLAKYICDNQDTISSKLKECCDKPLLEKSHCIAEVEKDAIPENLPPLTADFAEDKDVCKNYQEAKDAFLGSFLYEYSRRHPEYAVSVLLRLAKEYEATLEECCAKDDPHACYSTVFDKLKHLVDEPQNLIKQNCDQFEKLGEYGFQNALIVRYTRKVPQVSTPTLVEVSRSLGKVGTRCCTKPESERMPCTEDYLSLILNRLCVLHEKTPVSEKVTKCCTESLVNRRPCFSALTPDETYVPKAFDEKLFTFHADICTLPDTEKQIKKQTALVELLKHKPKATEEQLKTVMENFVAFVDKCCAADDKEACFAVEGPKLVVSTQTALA

[1] = small-molecule microarray binders of probe aXIP, primary screen, biochemical, NeuroSMM set, 635/667 nm fluorescence (AID 1119); conditions: higher = more signal, called active from +8 up or from −8 down;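 further: probe is the protein aXip251-270 applied at 1 µg/mL to compound-printed slides; binding of probe to printed compounds measured as 667 nm fluorescence plus signal to noise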
[2] = small-molecule binders of probe aNOTCH3, primary screen, biochemical, small-molecule microarray, 635/667 nm fluorescence (AID 1120); conditions: higher = more signal;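 further: probe is a biotin-tagged antibody raised against NOTCH3 rather than NOTCH3 protein; score merges spot fluorescence near 667 nm with spot signal to noise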
[3] = small-molecule binders of probe aNOTCH2, primary screen, biochemical, small-molecule microarray, 635/667 nm fluorescence (AID 1121); conditions: higher = more signal;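 further: score merges feature fluorescence read at 667 nm with its signal to noise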
[4] = molecular target: Carbonic anhydrase 2 (Homo sapiens) (UniProt P00918); assay: CAII small-molecule binders, profiling panel, biochemical, small-molecule microarray, Alexa647-labelled CAII (AID 1122); conditions: CAII-A647 binding fluorescence, higher = more signal
[5] = COS7 lysate on small-molecule microarray, probe aHis, 635 nm (AID 1123); conditions: COS7 cell lysate, fluorescence, higher = more signal;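 further: z-score combines 667nm fluorescence intensity with signal-to-noise per printed compound spot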
[6] = compound binding in COS7 lysate, probe aLAP1, primary screen, cell lysate, small-molecule microarray (AID 1124); conditions: probe aLAP1, fluorescence, higher = more signal;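 further: lysate comes from COS7 cells expressing LAP1 and is applied at 0.3 µg/mL; score merges spot fluorescence near 667 nm with signal-to-noise over triplicate slides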
Sam68 (KHDRBS1) = assay: Sam68 small-molecule binders, primary screen, biochemical, small-molecule microarray, 635 nm fluorescence (AID 1125); conditions: small-molecule microarray binding, higher = more signal;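 further: score merges 667 nm channel intensity with signal to noise over triplicate slides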
[7] = system: Chordin-like protein 2 (CHRDL2); assay: CHRDL2 small-molecule binders, primary screen, biochemical, small-molecule microarray, 635 nm fluorescence (AID 1126); conditions: small-molecule microarray binding, fluorescence 635 nm; higher = more signal;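 further: printed compound slides probed with Chrdl2 protein at 4 µg/mL for 1 h at 4 C; score merges 667 nm emission intensity with signal to noise over three replicate slides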
[8] = molecular target: Concanavalin-A (Canavalia ensiformis) (UniProt P02866); assay: ConA small-molecule binders, primary screen, artefact control for SMM control protein annotation, biochemical, small-molecule microarray, Alexa647 label, 635 nm (AID 1127); conditions: ConA-A647 binding fluorescence, higher = more signal;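 further: z combines 667 nm emission intensity with signal-to-noise across three replicate slides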
Concanavalin-A (Canavalia ensiformis), sequence (P02866 whole entry, looked up): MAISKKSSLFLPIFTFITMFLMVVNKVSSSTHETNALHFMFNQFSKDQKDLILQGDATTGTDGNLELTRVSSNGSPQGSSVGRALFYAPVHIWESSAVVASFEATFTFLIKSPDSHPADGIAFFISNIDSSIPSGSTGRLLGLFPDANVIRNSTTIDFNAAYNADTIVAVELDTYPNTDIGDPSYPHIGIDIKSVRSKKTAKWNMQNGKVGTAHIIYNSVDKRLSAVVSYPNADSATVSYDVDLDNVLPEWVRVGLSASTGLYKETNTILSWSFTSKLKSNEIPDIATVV

[9] = anti-His antibody binders, primary screen, artefact control for SMM control protein annotation, biochemical, small-molecule microarray, 635 nm fluorescence (AID 1128); conditions: anti-His Alexa647 antibody binding, higher = more signal;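 further: score merges feature fluorescence with signal-to-noise for each printed compound spot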
[10] = system: Human papillomavirus type 1a E7 protein (residues 1-88); assay: HPV1a E7 small-molecule binders, primary screen, biochemical, small-molecule microarray, residues 1-88, 635 nm (AID 1129); conditions: small-molecule microarray binding, fluorescence 635 nm; higher = more signal
[11] = molecular target: Focal adhesion kinase 1 (Homo sapiens) (UniProt Q05397); assay: small-molecule microarray binders of FAK, primary screen, biochemical, 635/667 nm fluorescence, BSA, DTT (AID 1130); conditions: PTK2 binding, 635 nm fluorescence, higher = more signal;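 further: composite of spot emission at 667 nm and signal to noise over triplicate slides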
Focal adhesion kinase 1 (Homo sapiens), sequence (Q05397 whole entry, looked up): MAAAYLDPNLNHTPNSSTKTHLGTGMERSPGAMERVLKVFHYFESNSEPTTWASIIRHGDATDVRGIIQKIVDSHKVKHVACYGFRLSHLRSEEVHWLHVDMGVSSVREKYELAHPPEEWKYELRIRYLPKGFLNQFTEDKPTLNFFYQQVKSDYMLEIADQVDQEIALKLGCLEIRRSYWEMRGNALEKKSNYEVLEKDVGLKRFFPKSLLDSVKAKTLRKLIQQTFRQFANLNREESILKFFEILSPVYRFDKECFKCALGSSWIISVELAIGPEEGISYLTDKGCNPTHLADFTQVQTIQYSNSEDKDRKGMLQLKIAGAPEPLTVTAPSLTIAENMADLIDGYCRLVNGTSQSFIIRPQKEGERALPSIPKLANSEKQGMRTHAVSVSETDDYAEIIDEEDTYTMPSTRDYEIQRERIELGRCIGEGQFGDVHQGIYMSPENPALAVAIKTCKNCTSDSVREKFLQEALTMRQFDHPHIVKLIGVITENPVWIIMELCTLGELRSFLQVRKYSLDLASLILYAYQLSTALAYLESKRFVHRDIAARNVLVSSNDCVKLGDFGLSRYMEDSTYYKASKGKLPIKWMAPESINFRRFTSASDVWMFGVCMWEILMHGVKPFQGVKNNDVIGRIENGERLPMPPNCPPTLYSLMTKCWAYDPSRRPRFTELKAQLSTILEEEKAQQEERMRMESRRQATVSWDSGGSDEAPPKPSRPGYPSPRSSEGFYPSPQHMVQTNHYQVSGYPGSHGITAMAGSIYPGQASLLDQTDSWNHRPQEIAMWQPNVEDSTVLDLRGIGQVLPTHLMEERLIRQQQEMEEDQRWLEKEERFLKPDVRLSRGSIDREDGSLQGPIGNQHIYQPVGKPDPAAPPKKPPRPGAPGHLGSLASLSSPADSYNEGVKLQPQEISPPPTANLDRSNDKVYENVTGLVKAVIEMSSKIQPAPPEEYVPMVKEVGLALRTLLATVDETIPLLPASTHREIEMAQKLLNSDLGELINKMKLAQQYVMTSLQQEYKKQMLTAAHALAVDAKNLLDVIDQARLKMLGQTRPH

[12] = system: Fibrinogen (Alexa647-labelled); assay: fibrinogen binders on compound microarrays, profiling panel, artefact control for SMM control-protein annotation, biochemical, small-molecule microarray, 635/667 nm fluorescence (AID 1131); conditions: fibrinogen-A647 binding fluorescence, higher = more signal;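 further: z-score merges 667 nm fluorescence with per-spot signal-to-noise over triplicate slides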
[13] = molecular target: Follistatin (Homo sapiens) (UniProt P19883); assay: follistatin binders on small-molecule microarrays, primary screen, biochemical, small-molecule microarray, 635/667 nm fluorescence (AID 1132); conditions: FST binding, 635 nm fluorescence, higher = more signal
Follistatin (Homo sapiens), sequence (P19883 whole entry, looked up): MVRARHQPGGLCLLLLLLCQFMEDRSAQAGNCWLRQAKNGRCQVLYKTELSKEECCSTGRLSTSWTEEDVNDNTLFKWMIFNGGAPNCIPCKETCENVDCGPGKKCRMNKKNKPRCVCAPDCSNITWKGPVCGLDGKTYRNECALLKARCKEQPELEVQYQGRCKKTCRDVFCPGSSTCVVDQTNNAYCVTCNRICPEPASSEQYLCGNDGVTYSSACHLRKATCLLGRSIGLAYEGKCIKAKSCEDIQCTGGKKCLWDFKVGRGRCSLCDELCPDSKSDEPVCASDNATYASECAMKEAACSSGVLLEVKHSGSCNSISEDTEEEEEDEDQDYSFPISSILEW

[14] = molecular target: Fibroblast growth factor 2 (Homo sapiens) (UniProt P09038); assay: FGF2 binders on small-molecule microarrays, primary screen, biochemical, small-molecule microarray, 635/667 nm fluorescence (AID 1133); conditions: small-molecule microarray binding, FGF2, fluorescence 635/667; higher = more signal
Fibroblast growth factor 2 (Homo sapiens), sequence (P09038 whole entry, looked up): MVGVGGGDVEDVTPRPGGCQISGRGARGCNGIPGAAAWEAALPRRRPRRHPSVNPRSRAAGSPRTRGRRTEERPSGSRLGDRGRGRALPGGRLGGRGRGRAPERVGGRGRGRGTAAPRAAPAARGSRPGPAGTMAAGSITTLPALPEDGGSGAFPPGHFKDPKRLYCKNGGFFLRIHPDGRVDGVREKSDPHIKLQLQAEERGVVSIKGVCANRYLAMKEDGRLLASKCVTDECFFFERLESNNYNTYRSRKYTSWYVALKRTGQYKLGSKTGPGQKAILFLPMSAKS

[15] = mitochondrial membrane potential change in A549 cells, profiling panel, cell-based, JC-1 fluorescence, basal, 24 h, 100 nL (AID 1138); conditions: higher = more signal;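 further: A549 lung adenocarcinoma cells under basal conditions with no added stimulus; test concentration not given here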
Lefty1 = Lefty1 binders on small-molecule microarrays, primary screen, biochemical, small-molecule microarray, 635/667 nm fluorescence (AID 1139); conditions: small-molecule microarray binding, fluorescence 635/667; higher = more signal
[16] = system: wheat germ agglutinin (Triticum aestivum), Alexa647-labelled; assay: wheat germ agglutinin binders on compound microarrays, profiling panel, artefact control for SMM control-protein annotation, biochemical, small-molecule microarray, 635/667 nm fluorescence (AID 1140); conditions: WGA-A647 binding, 635 nm fluorescence, higher = more signal;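 further: score merges 667 nm feature emission with signal to noise over triplicate slides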
[17] = molecular target: Luciferin 4-monooxygenase (Photinus pyralis) (UniProt P08659); assay: firefly luciferase enzyme inhibitors, primary screen, biochemical, luminescence, purified enzyme, 2006 set (AID 1141); conditions: SteadyGlo luminescence, 30 min, higher = more signal, called active from +8 up or from −8 down;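 further: cell-free assay with purified firefly luciferase at 100 ng per well in PBS; test concentration not given here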
Luciferin 4-monooxygenase (Photinus pyralis), sequence (P08659 whole entry, looked up): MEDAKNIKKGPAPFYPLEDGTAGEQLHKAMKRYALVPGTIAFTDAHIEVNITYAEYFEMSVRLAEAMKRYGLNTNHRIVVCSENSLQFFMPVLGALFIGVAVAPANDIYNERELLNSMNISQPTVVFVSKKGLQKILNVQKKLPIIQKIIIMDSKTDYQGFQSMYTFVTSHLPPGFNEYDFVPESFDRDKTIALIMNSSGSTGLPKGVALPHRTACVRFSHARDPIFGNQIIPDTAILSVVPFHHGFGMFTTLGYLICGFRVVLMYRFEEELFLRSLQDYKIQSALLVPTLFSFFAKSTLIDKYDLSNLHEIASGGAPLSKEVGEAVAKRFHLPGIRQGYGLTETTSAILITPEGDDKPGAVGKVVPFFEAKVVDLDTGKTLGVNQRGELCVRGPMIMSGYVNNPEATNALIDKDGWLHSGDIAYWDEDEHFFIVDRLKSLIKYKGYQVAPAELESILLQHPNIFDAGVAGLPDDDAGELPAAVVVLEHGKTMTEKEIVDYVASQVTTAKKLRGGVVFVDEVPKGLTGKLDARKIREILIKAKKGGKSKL

Row | Compound | composite z-score (Albumin (Bos taurus)) | composite Z-score [1] | composite z-score [2] | composite z-score [3] | composite z-score [4] | composite z-score [5] | composite z-score [6] | composite z-score (Sam68 (KHDRBS1)) | composite z-score [7] | composite z-score [8] | composite z-score [9] | composite z-score [10] | composite z-score [11] | composite z-score [12] | composite z-score [13] | composite z-score [14] | z-score [15] | composite z-score (Lefty1) | composite z-score [16] | z-score [17]
1 | CC(C)NC(=O)[C@@]1(Cc2ccccc2I)c2ccccc2C(=O)N(Cc2ccccc2C(F)(F)F)[C@H]1c1ccc(CO)cc1 | 0.263 | 0.0307 (inactive) | 0.059 | 0.0509 | 0.71 | 1.47 | 0.896 | 0.63 | 0.107 | 0.548 | 0.992 | 0.906 | 0.601 | 0.75 | 0.464 | 0.125 | 1.29 | 0.266 | 1.15 | -0.793 (inactive)
2 | COc1ccc([Si](C)(C)[C@@H]2[C@@H](CC(=O)N(CCO)Cc3ccccc3)O[C@]3(C(=O)N(C)c4c(Br)cc(C)cc43)[C@H]2C)cc1 | 0.597 | 0.0128 (inactive) | -0.0918 | -0.124 | 0.154 | 0.741 | 0.231 | 0.649 | 1.4 | -0.126 | 0.926 | 0.304 | 0.19 | -0.537 | 1.08 | 0.957 | -1.33 | 1.17 | 0.114 | -0.314 (inactive)
3 | NC(=O)NCC#Cc1ccc2c(c1)[C@]1(C(=O)N2)[C@H](c2ccc(O)cc2)N2[C@H](c3ccccc3)[C@H](c3ccccc3)OC(=O)[C@H]2[C@@H]1C(=O)NC[C@H](O)c1ccccc1 | 0.233 | -0.539 (inactive) | -0.464 | -0.122 | -0.051 | 0.327 | 0.469 | -1.03 | -1.12 | -1.34 | -0.652 | -0.843 | -0.126 | -1.74 | -2.12 | -1.11 | 0.717 | -3.02 | -1.82 | -0.498 (inactive)
4 | CC(C)N1C(=O)c2ccccc2[C@](C)(C(=O)O)[C@@H]1c1ccc(CO)cc1 | 0.401 | -0.158 (inactive) | -0.103 | 0.16 | 0.326 | 0.119 | 0.755 | -0.769 | -1.49 | -0.0545 | 0.181 | -1.44 | -0.0258 | -1.34 | -0.509 | -0.977 | -0.359 | -0.82 | -0.36 | 0.883 (inactive)
5 | O=C1C2C=CC(C(O)c3ccc(Br)cc3)N(Nc3ccccc3)C2C(=O)N1c1ccccc1 (stereo not given) | 0.875 | -0.0127 (inactive) | 0.328 | 0.166 | 0.652 | 1.76 | 0.189 | 0.668 | 0.527 | 0.722 | 0.0876 | 1.14 | 0.081 | 0.572 | 0.52 | -0.364 | 0.0103 | -0.51 | 1.09 | 0.296 (inactive)
6 | COC(=O)[C@@]1(Cc2ccccc2)[C@H]2c3cc(C(=O)N4CCCC4)n(Cc4ccccc4)c3C[C@H]2CN1C(=O)c1ccccc1 | 0.76 | 0.689 (inactive) | 0.591 | 0.302 | 0.637 | 2.36 | -0.0361 | 0.5 | -0.883 | 0.914 | 0.673 | 1.24 | 0.756 | 0.524 | 0.841 | -0.407 | 0.339 | 0.272 | 0.893 | 0.886 (inactive)
7 | COc1ccc(CCNC(=O)[C@@H]2c3ccccc3C(=O)N(Cc3ccccc3)[C@H]2c2ccc(CO)cc2)cc1 | 0.286 | -0.149 (inactive) | -0.199 | -0.0562 | 0.735 | 1.64 | 1.36 | 1.34 | 0.156 | 0.526 | 0.597 | 0.529 | -0.0502 | -0.279 | 0.987 | 0.363 | 1.77 | 0.442 | 0.791 | 0.582 (inactive)
8 | C=C(/C(=C/C[C@@H](OC(C)=O)c1ccccc1OCCO)c1cnc2ccccc2c1)C(C)C | 0.23 | 1.17 (inactive) | -0.0784 | -0.0859 | 0.571 | 0.503 | -0.0618 | 0.778 | 0.474 | 0.871 | 0.119 | -0.198 | 0.0328 | -0.571 | 1.17 | 1.48 | -0.111 | 1.58 | 1.05 | -0.557 (inactive)
9 | C=C(CCCC)/C(=C/C[C@H](OC(=O)c1ccncc1)c1ccc(CO)o1)c1cc(C(=O)OC)ccc1OC | 0.572 | 0.243 (inactive) | 0.201 | -0.0534 | 0.609 | 1.38 | 0.51 | 1.31 | 0.487 | 1.02 | 0.872 | 1.19 | -0.0174 | 0.826 | 0.899 | 1.08 | -0.648 | 1.28 | 1.04 | -1.19 (inactive)
10 | C=C(/C(=C/C[C@@H](OC(=O)c1ccncc1)c1cccc(OCCO)c1)c1cc(C(=O)OC)ccc1OC)C(C)C | 0.482 | 0.25 (inactive) | 0.19 | -0.0207 | 0.597 | 1.23 | 0.763 | 1.21 | 0.859 | 0.996 | 1.01 | 1.13 | -0.165 | 0.366 | 0.525 | 1.43 | 4.89 | 0.879 | 0.487 | -1.88 (inactive)
11 | O=C1N(CCS(=O)(=O)c2ccccc2)Cc2ccccc2C[C@@]12COC(c1ccc(OCCCO)cc1)=N2 | -0.0401 | 0.319 (inactive) | 0.384 | -0.0651 | 0.585 | 2.55 | 0.203 | 1.32 | 0.825 | 1.17 | 2.25 | 1.26 | 1.04 | 0.841 | 1.4 | 0.962 | 0.367 | 0.619 | 1.15 | -0.966 (inactive)
